Experimental data from PubChem BioAssay.
Where “and” joins values, the source holds several entries; their conditions need not be identical. Equal values may be shown once. Inconclusive results are not listed. Calls of active or inactive are those of the source. Unless noted, no rule for the calls is given here.

What was measured:
[1] = stimulators of insulin release from INS-1E, primary screen, cell-based, 5 mM glucose, NPC library (AID 1117329;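 active = compound raises insulin release from rat beta cells at 5 mM glucose, no numeric limit stated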); settings: rat INS-1E insulin secretion, at 10 µM, stronger effect = higher value
[2] = growth inhibition of GSK3B-pretreated HCT116 cells – cell-based, CellTiter-Glo, 0.2 to 20 µM (AID 1117336;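 active = compounds lowering colon cancer cell viability after pretreatment blocking the GSK3B kinase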); settings: HCT116 viability after GSK3B inhibitor, at 20 µM, stronger effect = higher value
[3] = inhibition of endothelial tube formation, primary screen, imaging, VEGF stimulated, CD31 staining, tube area, NPC library (AID 1117340;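 active = compound that reduces growth-factor-driven endothelial tube area in a mixed cell culture, no cutoff stated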); settings: VEGF-stimulated ADSC/ECFC co-culture, at 10 µM, stronger effect = higher value
[4] = glucagon-like peptide 1 release enhancers, primary assay, NCI-H716 cell line, NPC library (AID 1117341;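 active = compound raises GLP1 secretion from the human gut endocrine cells, with no numeric limit stated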); settings: NCI-H716 cells, at 10 µM, stronger effect = higher value
[5] = HCT116 colon cancer cell growth inhibition, primary screen, CellTiter-Glo luminescence, NPC library (AID 1117342;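 active = compounds that lower survival of HCT116 colon cancer cells in the luminescence readout, no numeric limit stated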); settings: at 20 µM (top of the series)
[6] = CellTiter-Glo luminescent readout of SW480 viability loss, NPC library primary (AID 1117343;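 active = compounds that lower viability of the colon cancer cells in the luminescence readout, with no numeric limit stated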); settings: CellTiter-Glo luminescence; at 20 µM (top of the series)
[7] = decreased DLD-1 cellular survival, CellTiter-Glo luminescent readout, NPC compound collection, primary HTS (AID 1117346;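 active = compounds that lower survival of DLD-1 colon cancer cells in the luminescence readout, no cutoff given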); settings: DLD-1 viability, CellTiter-Glo luminescence; at 20 µM (top of the series)
[8] = differential killing of epithelial or mesenchymal cells, primary screen, imaging, PC-3E GFP, TEM4-18 mCherry, co-culture (AID 1345086;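 active = compounds killing one labelled cell type while sparing the other, by normalised counts and ratio limits, not self-fluorescent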;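 also: cells exposed to compound for 72 h before imaging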;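 as to red/green cell ratio (normalised): normalised mesenchymal count divided by normalised epithelial count so high means epithelial killing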); settings: imaging cell counts, at 1 µM
[9] = modulation of C. elegans fzo-1 (AID 1259413);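 also: fzo-1 mutant C. elegans worms in liquid wells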; settings: C. elegans fzo-1 modulator screen, mean read-out; stronger effect = higher value
[10] = growth inhibition of DIPG glioma cells, dose response, cell-based, SU-DIPG-XIII, MIPE4.0, CellTiter-Glo, qHTS (AID 1347061; cut-off not given, nearly all actives have AC50 up to about 37 µM;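 also: cells exposed to compound for 48 hours before readout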); settings: SU-DIPG-XIII viability, CellTiter-Glo ATP luminescence
[11] = growth inhibition of DIPG glioma cells, dose response, cell-based, JHH-DIPG-1, MIPE4.0, CellTiter-Glo, qHTS (AID 1347062; cut-off not given, nearly all actives have AC50 up to about 27 µM;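 as to AC50: cells exposed to compound for two days before readout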); settings: JHH-DIPG-1 viability, CellTiter-Glo ATP luminescence
[12] = growth inhibition of DIPG glioma cells, dose response, cell-based, SU-DIPG-XIII, MIPE5.0, CellTiter-Glo, qHTS (AID 1347064; cut-off not given, nearly all actives have AC50 up to about 23 µM;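 as to AC50: cells exposed to compound for 48 hours before the viability read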); settings: SU-DIPG-XIII viability, CellTiter-Glo ATP luminescence
[13] = growth inhibition of DIPG glioma cells, dose response, cell-based, SU-DIPG-XVII, MIPE5.0, CellTiter-Glo, qHTS (AID 1347060; cut-off not given, nearly all actives have AC50 up to about 26 µM;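 as to AC50: cells exposed to compound for 48 hours before viability readout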); settings: SU-DIPG-XVII viability, CellTiter-Glo ATP luminescence
[14] = growth inhibition of DIPG glioma cells, dose response, cell-based, SU-DIPG-IV, MIPE4.0, CellTiter-Glo, qHTS (AID 1347063; cut-off not given, nearly all actives have AC50 up to about 30 µM;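 also: compound exposure lasted 48 hours before the viability readout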); settings: SU-DIPG-IV viability, CellTiter-Glo ATP luminescence
[15] = system: Aerobactin synthetase IucA (Klebsiella pneumoniae); test: IucA aerobactin synthetase inhibitors, biochemical, Tocris library, absorbance (AID 1345561); settings: purified IucA enzyme assay, absorbance (OD) read-out; stronger effect = lower value;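 tested at 8 µM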;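 also: 100% = enzyme without compound and 0% = no enzyme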

Q: For `C[C@@H]1CN(c2c(F)c(F)c3c(=O)c(C(=O)O)cn(C4CC4)c3c2F)C[C@H](C)N1`, which insulin secretion stimulation [1] is on record?
A: -0.9% (inactive)

Q: What about the viability decrease [2] of the same molecule?
A: -4.4% (inactive)

Q: What about the tube area decrease [3] of the same molecule?
A: -17.5% (inactive)

Q: And the GLP1 secretion stimulation [4]?
A: -0.3% (inactive)

Q: What about the inhibition of viability [5] of the same molecule?
A: 4.9% (inactive)

Q: What about the viability decrease (inhibition) [6] of the same molecule?
A: 24.4% (inactive)

Q: And the viability decrease (inhibition) [7]?
A: -6.7% (inactive)

Q: And the red/green cell ratio (normalised) ([8]; actives lie on both sides, counts scaled to control wells, 1 = unselective)?
A: 1.1 (inactive) and 1 (inactive)

Q: What about the normalised cell number ([8]; measured here: epithelial PC-3E GFP cell survival) of the same molecule?
A: 1.07 and 1.13

Q: And the normalised cell number ([8]; measured here: mesenchymal TEM4-18 mCherry cell survival)?
A: 1.18 and 1.13

Q: With `CC(C)c1ccc2oc3nc(N)c(C(=O)O)cc3c(=O)c2c1` as the molecule, how does the insulin secretion stimulation [1] read?
A: 3.2% (inactive)

Q: What about the viability decrease [2] of the same molecule?
A: 8.7% (inactive)

Q: And the tube area decrease [3]?
A: 0% (inactive)

Q: What about the GLP1 secretion stimulation [4] of the same molecule?
A: 0.3% (inactive)

Q: What about the inhibition of viability [5] of the same molecule?
A: -17% (inactive)

Q: What about the viability decrease (inhibition) [6] of the same molecule?
A: 17.9% (inactive)

Q: And the viability decrease (inhibition) [7]?
A: -27.9% (inactive)

Q: What about the mean signal [9] of the same molecule?
A: 242 (inactive)

Q: And the outcome [10]?
A: inactive

Q: What about the outcome [11] of the same molecule?
A: inactive

Q: And the outcome [12]?
A: inactive

Q: With `Cn1c(NCCN(CCO)CCCc2ccc([N+](=O)[O-])cc2)cc(=O)n(C)c1=O` as the molecule, how does the insulin secretion stimulation [1] read?
A: -5.7% (inactive)

Q: And the viability decrease [2]?
A: 38.3% (inactive)

Q: And the tube area decrease [3]?
A: 1.8% (inactive)

Q: And the GLP1 secretion stimulation [4]?
A: 2.9% (inactive)

Q: And the inhibition of viability [5]?
A: 26.6% (inactive)

Q: What about the viability decrease (inhibition) [6] of the same molecule?
A: 44.3% (inactive)

Q: What about the viability decrease (inhibition) [7] of the same molecule?
A: 14.1% (inactive)

Q: And the mean signal [9]?
A: 242 (inactive)

Q: What about the outcome [13] of the same molecule?
A: inactive

Q: And the AC50 [14]?
A: 20900 nM (active)

Q: What about the outcome [12] of the same molecule?
A: inactive

Q: With `CN(C)CCCSc1ccccc1NC(=O)/C=C/c1ccccc1` as the molecule, how does the insulin secretion stimulation [1] read?
A: 9.9% (inactive)

Q: What about the viability decrease [2] of the same molecule?
A: -78.5% (inactive)

Q: What about the tube area decrease [3] of the same molecule?
A: 23.1% (inactive)

Q: And the GLP1 secretion stimulation [4]?
A: 3.9% (inactive)

Q: What about the inhibition of viability [5] of the same molecule?
A: 25.5% (inactive)

Q: And the viability decrease (inhibition) [6]?
A: 5.3% (inactive)

Q: What about the viability decrease (inhibition) [7] of the same molecule?
A: -18% (inactive)

Q: What about the mean signal [9] of the same molecule?
A: 241 (inactive)

Q: And the remaining activity [15]?
A: 115% (inactive)

Q: For `Nc1nc(F)nc2c1ncn2[C@@H]1O[C@H](CO)[C@@H](O)[C@@H]1O`, which insulin secretion stimulation [1] is on record?
A: -0.6% (inactive)

Q: And the viability decrease [2]?
A: 12.6% (active)

Q: And the tube area decrease [3]?
A: 106% (active)

Q: And the GLP1 secretion stimulation [4]?
A: -2% (inactive)

Q: And the inhibition of viability [5]?
A: 38% (inactive)

Q: And the viability decrease (inhibition) [6]?
A: 17.2% (inactive)

Q: What about the viability decrease (inhibition) [7] of the same molecule?
A: 19.4% (inactive)

Q: What about the mean signal [9] of the same molecule?
A: 243 (inactive)

Q: And the remaining activity [15]?
A: 101% (inactive)

Q: And the AC50 [13]?
A: 10500 nM (active)

Q: Which results are given for `CC(=O)[C@]1(O)Cc2c(O)c3c(c(O)c2[C@@H](O[C@H]2C[C@H](N)[C@H](O)[C@H](C)O2)C1)C(=O)c1ccccc1C3=O`?
A: insulin secretion stimulation [1]: -1.8% (inactive); viability decrease [2]: 84% (active); tube area decrease [3]: 85.6% (active); GLP1 secretion stimulation [4]: -0.2% (inactive); inhibition of viability [5]: 68.9% (active); viability decrease (inhibition) [6]: 84.7% (active); viability decrease (inhibition) [7]: 85.5% (active); mean signal [9]: 267 (inactive); AC50 [13]: 372 nM (active); AC50 [10]: 3320 nM (active); AC50 [11]: 526 nM (active); AC50 [14]: 662 nM (active); AC50 [12]: 11800 nM (active)

Q: Which insulin secretion stimulation [1] does the source give for `COc1cccc2c1C(=O)c1c(O)c3c(c(O)c1C2=O)C[C@@](O)(C(=O)CO)C[C@@H]3O[C@H]1C[C@H](N)[C@H](O)[C@H](C)O1` here?
A: 4% (inactive)

Q: What about the viability decrease [2] of the same molecule?
A: -114% (inactive)

Q: What about the tube area decrease [3] of the same molecule?
A: 22.7% (active)

Q: What about the GLP1 secretion stimulation [4] of the same molecule?
A: 3% (inactive)

Q: What about the inhibition of viability [5] of the same molecule?
A: 40.6% (inactive)

Q: What about the viability decrease (inhibition) [6] of the same molecule?
A: 99.3% (active)

Q: What about the viability decrease (inhibition) [7] of the same molecule?
A: 82.4% (active)

Q: What about the mean signal [9] of the same molecule?
A: 234 (inactive)

Q: And the remaining activity [15]?
A: 110% (inactive)

Q: What about the AC50 [13] of the same molecule?
A: 235 nM (active)

Q: What about the AC50 [11] of the same molecule?
A: 332 nM (active)

Q: What about the AC50 [14] of the same molecule?
A: 418 nM (active)

Q: And the AC50 [12]?
A: 934 nM (active)

Q: What does the source list for `CN(CCOc1ccc(NS(C)(=O)=O)cc1)CCc1ccc(NS(C)(=O)=O)cc1`?
A: insulin secretion stimulation [1]: 1.25% (inactive); viability decrease [2]: 12.3% (inactive); tube area decrease [3]: 3.3% (active); GLP1 secretion stimulation [4]: 0.3% (inactive); inhibition of viability [5]: 11.9% (inactive); viability decrease (inhibition) [6]: 13% (inactive); viability decrease (inhibition) [7]: -6.9% (inactive); mean signal [9]: 278 (inactive); outcome [13]: inactive; outcome [10]: inactive; outcome [11]: inactive; outcome [14]: inactive

Q: With `Cc1ccc(NC(=O)c2ccc(CN3CCN(C)CC3)cc2)cc1Nc1nccc(-c2cccnc2)n1` as the molecule, how does the insulin secretion stimulation [1] read?
A: -3.1% (inactive)

Q: What about the viability decrease [2] of the same molecule?
A: 94.3% (active)

Q: What about the tube area decrease [3] of the same molecule?
A: -31% (inactive)

Q: And the GLP1 secretion stimulation [4]?
A: 13.7% (inactive)

Q: And the inhibition of viability [5]?
A: 98% (active)

Q: And the viability decrease (inhibition) [6]?
A: 97.6% (active)

Q: And the viability decrease (inhibition) [7]?
A: 88.8% (active)

Q: And the mean signal [9]?
A: 251 (inactive)

Q: What about the outcome [11] of the same molecule?
A: inactive

Q: And the outcome [14]?
A: inactive

Q: With `O=C(c1ccc(F)cc1)C1CCN(CCn2c(=S)[nH]c3ccccc3c2=O)CC1` as the molecule, how does the insulin secretion stimulation [1] read?
A: -1.4% (inactive)

Q: What about the viability decrease [2] of the same molecule?
A: 63.4% (active)

Q: What about the tube area decrease [3] of the same molecule?
A: -7.4% (inactive)

Q: What about the GLP1 secretion stimulation [4] of the same molecule?
A: 3.7% (inactive)

Q: What about the inhibition of viability [5] of the same molecule?
A: 69.7% (active)

Q: And the viability decrease (inhibition) [6]?
A: 69.7% (active)

Q: And the viability decrease (inhibition) [7]?
A: 59.8% (active)

Q: What about the mean signal [9] of the same molecule?
A: 246 (inactive)

Q: And the remaining activity [15]?
A: 106% (inactive)
